The values that follow come from the supplement of paper PMC10849652.

The full data set covers some 7,900 targets. This sample favours those with a hit. About 0.6% of all pairs of compound and target were hits. A number with no mark means an inactive call.

UniProt Q96T51, sequence (Q96T51 whole entry, looked up): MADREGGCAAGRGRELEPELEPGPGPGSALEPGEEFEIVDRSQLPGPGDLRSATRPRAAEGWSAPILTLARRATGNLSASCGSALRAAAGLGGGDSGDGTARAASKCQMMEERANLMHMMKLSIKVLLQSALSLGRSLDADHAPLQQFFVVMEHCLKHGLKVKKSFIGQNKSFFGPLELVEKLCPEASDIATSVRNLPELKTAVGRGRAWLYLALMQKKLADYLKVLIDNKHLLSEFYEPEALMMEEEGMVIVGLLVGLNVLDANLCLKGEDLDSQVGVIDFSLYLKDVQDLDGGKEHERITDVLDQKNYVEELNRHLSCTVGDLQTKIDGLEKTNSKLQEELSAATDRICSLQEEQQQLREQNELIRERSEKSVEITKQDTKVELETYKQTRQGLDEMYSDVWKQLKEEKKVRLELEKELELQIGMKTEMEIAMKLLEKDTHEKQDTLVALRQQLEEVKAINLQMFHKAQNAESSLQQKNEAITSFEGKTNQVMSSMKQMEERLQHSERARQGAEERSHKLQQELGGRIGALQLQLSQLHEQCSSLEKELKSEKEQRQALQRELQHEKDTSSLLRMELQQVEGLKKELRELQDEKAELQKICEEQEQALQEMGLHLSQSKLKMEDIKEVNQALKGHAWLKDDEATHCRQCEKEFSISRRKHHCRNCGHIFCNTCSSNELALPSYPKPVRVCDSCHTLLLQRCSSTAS
UniProt Q8N122, sequence (Q8N122 whole entry, looked up): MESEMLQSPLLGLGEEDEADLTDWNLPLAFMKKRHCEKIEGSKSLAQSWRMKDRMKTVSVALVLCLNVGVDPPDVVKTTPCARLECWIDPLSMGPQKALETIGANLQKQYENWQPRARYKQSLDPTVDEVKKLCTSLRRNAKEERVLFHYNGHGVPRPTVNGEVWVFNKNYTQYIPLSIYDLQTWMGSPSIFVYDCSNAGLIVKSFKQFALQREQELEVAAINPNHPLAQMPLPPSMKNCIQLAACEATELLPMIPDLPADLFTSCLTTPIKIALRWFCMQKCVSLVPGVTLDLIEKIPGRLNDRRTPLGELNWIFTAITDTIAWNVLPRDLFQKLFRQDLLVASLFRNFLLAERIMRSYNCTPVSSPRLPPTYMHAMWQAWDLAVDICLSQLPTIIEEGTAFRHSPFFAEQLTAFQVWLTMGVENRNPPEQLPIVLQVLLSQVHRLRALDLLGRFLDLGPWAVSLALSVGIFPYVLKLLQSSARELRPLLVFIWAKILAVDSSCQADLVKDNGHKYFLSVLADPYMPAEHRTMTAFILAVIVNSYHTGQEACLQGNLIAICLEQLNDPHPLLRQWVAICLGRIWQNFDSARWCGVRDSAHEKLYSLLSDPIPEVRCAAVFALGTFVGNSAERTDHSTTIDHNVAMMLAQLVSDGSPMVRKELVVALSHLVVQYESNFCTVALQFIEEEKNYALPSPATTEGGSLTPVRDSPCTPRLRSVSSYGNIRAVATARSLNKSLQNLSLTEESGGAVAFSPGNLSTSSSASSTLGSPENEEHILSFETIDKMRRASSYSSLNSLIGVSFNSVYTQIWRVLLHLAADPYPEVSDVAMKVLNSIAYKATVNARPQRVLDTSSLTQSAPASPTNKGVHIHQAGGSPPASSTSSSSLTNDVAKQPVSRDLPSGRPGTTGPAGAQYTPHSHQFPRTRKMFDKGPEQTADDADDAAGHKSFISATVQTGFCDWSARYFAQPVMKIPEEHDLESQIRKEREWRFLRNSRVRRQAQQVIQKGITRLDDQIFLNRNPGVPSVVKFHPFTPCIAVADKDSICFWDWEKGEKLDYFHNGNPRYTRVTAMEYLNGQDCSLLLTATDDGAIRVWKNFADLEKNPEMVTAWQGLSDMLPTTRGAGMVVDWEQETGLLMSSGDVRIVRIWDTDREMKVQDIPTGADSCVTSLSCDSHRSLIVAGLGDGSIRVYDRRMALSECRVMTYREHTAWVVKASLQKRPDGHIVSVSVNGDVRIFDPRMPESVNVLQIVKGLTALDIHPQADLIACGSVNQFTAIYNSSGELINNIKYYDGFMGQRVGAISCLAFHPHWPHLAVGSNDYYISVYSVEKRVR
UniProt Q14493, sequence (Q14493 whole entry, looked up): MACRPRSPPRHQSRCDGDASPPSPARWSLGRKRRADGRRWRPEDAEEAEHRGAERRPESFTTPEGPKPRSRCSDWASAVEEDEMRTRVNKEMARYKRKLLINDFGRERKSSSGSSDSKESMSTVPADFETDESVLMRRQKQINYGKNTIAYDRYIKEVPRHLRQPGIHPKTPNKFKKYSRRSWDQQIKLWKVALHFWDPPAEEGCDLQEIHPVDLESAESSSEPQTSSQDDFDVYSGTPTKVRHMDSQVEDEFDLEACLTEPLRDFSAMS
UniProt Q9GZR1, sequence (Q9GZR1 whole entry, looked up): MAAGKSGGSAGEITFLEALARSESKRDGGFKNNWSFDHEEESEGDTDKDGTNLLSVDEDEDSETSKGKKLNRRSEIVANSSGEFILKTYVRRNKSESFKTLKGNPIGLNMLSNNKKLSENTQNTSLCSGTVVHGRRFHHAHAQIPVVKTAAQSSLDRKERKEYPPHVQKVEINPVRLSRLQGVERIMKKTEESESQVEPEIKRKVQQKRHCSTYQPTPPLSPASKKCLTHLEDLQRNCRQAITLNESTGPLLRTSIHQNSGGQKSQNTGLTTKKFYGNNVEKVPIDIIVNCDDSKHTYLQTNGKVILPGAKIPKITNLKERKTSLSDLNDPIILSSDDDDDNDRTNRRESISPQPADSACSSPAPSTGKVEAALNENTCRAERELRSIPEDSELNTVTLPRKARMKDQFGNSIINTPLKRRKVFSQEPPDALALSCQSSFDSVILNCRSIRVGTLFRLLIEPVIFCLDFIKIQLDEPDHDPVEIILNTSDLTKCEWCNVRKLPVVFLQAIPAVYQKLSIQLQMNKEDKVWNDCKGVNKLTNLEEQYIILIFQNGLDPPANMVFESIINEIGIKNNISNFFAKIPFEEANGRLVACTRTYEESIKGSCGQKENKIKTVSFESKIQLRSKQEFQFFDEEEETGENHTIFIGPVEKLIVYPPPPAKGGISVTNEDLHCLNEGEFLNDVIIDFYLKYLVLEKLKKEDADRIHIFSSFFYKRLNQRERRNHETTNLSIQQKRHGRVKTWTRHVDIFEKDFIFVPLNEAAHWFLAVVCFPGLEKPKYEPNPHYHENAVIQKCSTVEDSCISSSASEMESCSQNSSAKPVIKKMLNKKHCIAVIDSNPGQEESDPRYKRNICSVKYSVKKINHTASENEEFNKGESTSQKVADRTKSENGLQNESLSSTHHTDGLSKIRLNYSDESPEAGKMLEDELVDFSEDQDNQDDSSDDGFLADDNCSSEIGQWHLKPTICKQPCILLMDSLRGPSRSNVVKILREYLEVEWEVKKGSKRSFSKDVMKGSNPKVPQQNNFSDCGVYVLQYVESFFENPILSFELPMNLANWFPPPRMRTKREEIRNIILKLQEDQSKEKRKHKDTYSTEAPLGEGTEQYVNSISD
UniProt Q8N5L8, sequence (Q8N5L8 whole entry, looked up): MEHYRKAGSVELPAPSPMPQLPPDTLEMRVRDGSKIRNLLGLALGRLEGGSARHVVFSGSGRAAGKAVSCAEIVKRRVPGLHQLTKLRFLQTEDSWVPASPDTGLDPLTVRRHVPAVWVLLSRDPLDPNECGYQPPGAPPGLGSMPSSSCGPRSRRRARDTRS
UniProt Q9BY42, sequence (Q9BY42 whole entry, looked up): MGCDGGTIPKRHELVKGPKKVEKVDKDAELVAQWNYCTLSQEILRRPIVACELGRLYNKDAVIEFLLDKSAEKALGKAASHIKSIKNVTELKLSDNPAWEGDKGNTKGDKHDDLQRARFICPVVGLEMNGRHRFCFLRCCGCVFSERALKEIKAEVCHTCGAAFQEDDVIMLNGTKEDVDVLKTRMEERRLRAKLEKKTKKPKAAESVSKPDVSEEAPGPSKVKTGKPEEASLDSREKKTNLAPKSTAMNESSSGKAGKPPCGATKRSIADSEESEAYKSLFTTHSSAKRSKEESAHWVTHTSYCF
UniProt P11233, sequence (P11233 whole entry, looked up): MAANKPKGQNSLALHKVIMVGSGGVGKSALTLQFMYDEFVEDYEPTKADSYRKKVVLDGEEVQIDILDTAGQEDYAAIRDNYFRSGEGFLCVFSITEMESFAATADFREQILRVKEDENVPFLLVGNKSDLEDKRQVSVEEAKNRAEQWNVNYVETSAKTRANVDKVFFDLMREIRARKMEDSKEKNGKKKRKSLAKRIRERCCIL
UniProt Q15349, sequence (Q15349 whole entry, looked up): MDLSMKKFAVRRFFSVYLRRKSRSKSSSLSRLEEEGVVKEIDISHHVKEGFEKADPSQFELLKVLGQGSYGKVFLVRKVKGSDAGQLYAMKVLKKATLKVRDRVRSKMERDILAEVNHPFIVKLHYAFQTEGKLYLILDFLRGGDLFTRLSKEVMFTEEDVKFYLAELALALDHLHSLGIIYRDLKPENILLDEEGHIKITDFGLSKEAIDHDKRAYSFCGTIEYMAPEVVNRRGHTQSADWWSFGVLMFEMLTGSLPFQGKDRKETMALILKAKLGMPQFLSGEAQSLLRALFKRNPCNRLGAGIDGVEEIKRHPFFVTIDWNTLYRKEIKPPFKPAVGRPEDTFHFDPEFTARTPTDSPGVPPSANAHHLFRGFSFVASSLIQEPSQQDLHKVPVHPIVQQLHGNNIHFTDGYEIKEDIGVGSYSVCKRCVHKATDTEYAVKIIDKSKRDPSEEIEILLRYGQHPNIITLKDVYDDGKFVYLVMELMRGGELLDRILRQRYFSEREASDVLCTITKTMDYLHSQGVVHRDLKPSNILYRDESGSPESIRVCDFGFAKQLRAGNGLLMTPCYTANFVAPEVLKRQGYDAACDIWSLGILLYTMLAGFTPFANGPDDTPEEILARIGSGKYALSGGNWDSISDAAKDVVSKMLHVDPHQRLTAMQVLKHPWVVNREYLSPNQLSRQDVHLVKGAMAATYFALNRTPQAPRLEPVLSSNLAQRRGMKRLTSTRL
UniProt Q9NX18, sequence (Q9NX18 whole entry, looked up): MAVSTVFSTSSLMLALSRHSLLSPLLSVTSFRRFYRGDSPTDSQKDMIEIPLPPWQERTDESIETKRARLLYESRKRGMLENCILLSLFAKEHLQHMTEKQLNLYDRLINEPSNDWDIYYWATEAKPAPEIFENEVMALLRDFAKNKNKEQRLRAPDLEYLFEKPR

Compound in this assay: C1=CC=C(C=C1)[C@H](COC2=CC3=C(C=C2)NC(=O)N3)NC(=O)C4=CC=CN(C4=O)CC5=CC(=C(C=C5)F)F
The assay can be described thus: log2 fold change, soluble protein after heating vs DMSO (PISA); higher = thermal stabilisation; K562 cells, 10 uM, 30 min; active = over 0.2 and 3.5 SD of the protein, either way, in both replicates (recomputed). The method, boiled down:
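For each measurement, 10 μM compound was applied for 30 min to K562 cells at 2×10^6 cells/mL. Aliquots were heated for 3 min across 48°C-58°C, pooled, and extracted in PBS with 0.5% NP-40 at 4°C; the supernatant after 21,000xg for 90 min was soluble protein. This was quantified by TMTpro 16plex LC-MS/MS with channel sums equalised, and thermal stability was reported relative to control samples from duplicates, on a log2 fold-change scale.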
Regarding RHOXF2 (UniProt Q9BQY4), the log2 fold change is 0.004.

For the target RSPRY1 (UniProt Q96DX4), the log2 fold change is -0.009.

In the case of RNF14 (UniProt Q9UBS8), the log2 fold change was -0.031.

SCAMP2 (UniProt H3BUB6): the log2 fold change is 0.03.

For RPS3A (UniProt P61247), the log2 fold change was 0.053.

Regarding RNF41 (UniProt Q9H4P4), the log2 fold change is 0.039.

As for RBM17 (UniProt Q96I25), the log2 fold change was -0.038.

For the target RAD50 isoform 2 (UniProt Q92878), the log2 fold change was -0.006.

As for SAFB2 (UniProt K7EQU4), the log2 fold change is -0.338.

With SLBP (UniProt Q14493), the log2 fold change is -0.092.

On to RNPEP (UniProt Q9H4A4), for which the log2 fold change was -0.043.

As to SAMSN1 isoform 3 (UniProt Q9NSI8), the log2 fold change is -0.028.

With RBM26 isoform 2 (UniProt Q5T8P6), the log2 fold change was -0.068.

For SENP6 (UniProt Q9GZR1), the log2 fold change is 0.023.

Take RUFY1 (UniProt Q96T51): the log2 fold change is -0.006.

With RAVER1 (UniProt E9PAU2), the log2 fold change was -0.138.

Consider SGPL1 (UniProt O95470), for which the log2 fold change was 0.041.

On to RSL1D1 (UniProt O76021), for which the log2 fold change is 0.18.

Take RAB5IF isoform 5 (UniProt Q9BUV8): the log2 fold change is 0.003.

In the case of RECQL (UniProt P46063), the log2 fold change was -0.012.

As to SIRT2 (UniProt Q8IXJ6), the log2 fold change is -0.075.

Turning to RAD51 (UniProt Q06609), the log2 fold change is -0.006.

Take SDHAF2 (UniProt Q9NX18): the log2 fold change was -0.02.

For the target RRP9 (UniProt O43818), the log2 fold change is 0.036.

RALA (UniProt P11233): the log2 fold change is 0.021.

As for RPP25L (UniProt Q8N5L8), the log2 fold change is 0.032.

Consider SCYL3 isoform 2 (UniProt Q8IZE3), for which the log2 fold change was -0.014.

In the case of RRP12 (UniProt Q5JTH9), the log2 fold change was -0.015.

On to RETREG3 (UniProt Q86VR2), for which the log2 fold change was 0.076.

On to RNF220 (UniProt Q5VTB9), for which the log2 fold change is 0.004.

In the case of RB1CC1 (UniProt Q8TDY2), the log2 fold change was 0.198.

Turning to ROCK2 (UniProt O75116), the log2 fold change is -0.026.

For RTF2 (UniProt Q9BY42), the log2 fold change is 0.054.

Take RAB33B (UniProt Q9H082): the log2 fold change was 0.003.

For SASH1 (UniProt O94885), the log2 fold change was -0.044.

RELA (UniProt Q04206): the log2 fold change is -0.013.

In the case of RPTOR (UniProt Q8N122), the log2 fold change was -0.022.

For the target RPS5 (UniProt P46782), the log2 fold change was 0.049.

Turning to RPS6KA2 isoform 2 (UniProt Q15349), the log2 fold change is -0.016.
